PubChem BioAssay (Tox21)
Records with an inconclusive call do not appear. A number with no mark means an inactive call. Calls follow the shape of the dose curve; as a rule, active = well fitted cell-killing curve with a large enough effect in the repeat runs; inconclusive = weak or mixed curves, or effect the other way; inactive = flat fitted curve, though single readings scatter.

Assay: qHTS assay to identify small molecule antagonists of the estrogen receptor alpha (ER-alpha) signaling pathway using the BG1 cell line in the presence of 0.1 nM 17-beta-estradiol - cell viability counter screen (AID 1259241); also: nearly all actives have a fitted effect of over 40% in size
Details: VM7Luc4E2 (BG1) viability, CellTiter-Fluor protease, 22 h, 0.1 nM estradiol agonist added; series mostly up to 92.4 µM; activity change, negative = cytotoxicity: at the top concentration
Description: National Center for Advancing Translational Sciences [NCATS]
NIH Chemical Genomics Center [NCGC]
U.S. Environmental Protection Agency [EPA]
National Institutes of Environmental Health Sciences [NIEHS]
National Toxicology Program [NTP]
U.S. Food and Drug Administration [FDA]
Estrogen receptor (ER), a member of the nuclear hormone receptor plays an important role in development, metabolic homeostasis and reproduction. Two subtypes of ER, ER-alpha and ER-beta, have similar expression patterns with some uniqueness in both types. Endocrine disrupting chemicals (EDCs) and their interactions with steroid hormone receptors like ER causes disruption of normal endocrine function. Therefore, it is important to understand the effect of environmental chemicals in ER signaling pathway. For identifying ER antagonists, VM7Luc4E2 cell line was used to screen against Tox21 compound libraries.
VM7Luc4E2 cell line (provided by Denison MS, University of California) endogenously express full-length ER-alpha and is stably transfected with a plasmid containing four estrogen responsive elements (ERE) upstream of a luciferase reporter gene. The current screening for identification of ER-alpha inhibitors against Tox21 compound libraries used lower concentration (0.1 nM) of 17beta-Estradiol as a stimulator. The cytotoxicity of the Tox21 compound libraries against VM7Luc4E2 cell line was tested by measuring live-cell protease activity using CellTiter-Fluor assay in the same wells.
Tox21 Assay Protocol Summary:
VM7Luc4E2 cells were cultured in phenol red free assay medium containing 10% charcoal stripped FBS for 5 days prior to the assay. The cells were dispensed at 4,000 cells/well in 4 uL of assay medium into white wall/solid-bottom 1536-well plates (Corning Life Sciences, Corning, NY) using a Multidrop Combi (ThermoFisher Scientific, Waltham, MA) dispenser. After the assay plates were incubated at 37C and 5% CO2 for 24 hr, 23 nL of compounds dissolved in DMSO, positive controls or DMSO only was transferred to the assay plates by a Pintool station (Kalypsys, San Diego, CA). The transfer of compounds was followed by the addition of 1 uL of 0.1 nM (final concentration) agonist (17beta-Estradiol)/assay medium using a Flying Reagent Dispenser (FRD, Aurora Discovery, San Diego, CA). The plates were incubated at 37C and 5% CO2 for 22 hr. For cytotoxicity assay, 1 uL of CellTiter-Fluor reagent (Promega Corporation, Madison, WI) was added to each well using the FRD and after 30 min incubation at 37C and 5% CO2, The fluorescence intensity was measured using ViewLux plate reader (PerkinElmer, Shelton, CT).
% is scaled to controls: 0 for no effect and ±100 for the full control effect.

Row | SMILES | activity change, negative = cytotoxicity
1 | O=C(O[C@@H](C(=O)O)[C@@H](OC(=O)c1ccccc1)C(=O)O)c1ccccc1 | -0.303%
2 | CCOC(=O)c1cc(=O)c2c(OCC(COc3cccc4oc(C(=O)OCC)cc(=O)c34)OC(=O)[C@@H](N)CCCCN)cccc2o1 | 1.57% [at 42.5 µM]
3 | O=CCCc1ccccc1 | 4.4%
4 | CCc1cc2cc(OC)c(OC)cc2c(Cc2ccccc2)n1 | 0.135% [at 42.5 µM]
5 | CCCCc1ccc2nc(NC(=O)OC)[nH]c2c1 | 5.99% [at 42.5 µM]
6 | NCCC(O)(P(=O)(O)O)P(=O)(O)O | -1.73% [at 42.5 µM]
7 | Cc1c(-c2ccccc2)oc2c(C(=O)OCCN3CCCCC3)cccc2c1=O | 2.43% [at 42.5 µM]
8 | COC(=O)C(C)O (stereo not given) | 13%
9 | CCOC(=O)NCCC[Si](OCC)(OCC)OCC | 4.37%
10 | C1CSCCS1 | 19.2%
11 | CCCCNc1ccc(C(=O)OCCN(CC)CC)cc1 | -12.2% [at 42.5 µM]
12 | O=Cc1ccc(O)c(O)c1O | -29% [at 42.5 µM]
13 | CC(C)NC[C@@H](O)COc1cccc2ccccc12 | 0.471% [at 42.5 µM]
14 | CCN(CC)CCOc1ccc(Cc2ccccc2)cc1 | -13.8% [at 42.5 µM]
15 | CN(CC1(C)CCCO1)S(=O)(=O)c1ccc(Cl)c(S(N)(=O)=O)c1 (stereo not given) | 2.49% [at 42.5 µM]
16 | O=C1CCCCC1C1CCCCC1 (stereo not given) | -25.5%
17 | CCCOc1ccc2c(c1)CC[C@@H]1[C@@H]2CC[C@]2(C)C(OC)CC[C@@H]12 (stereo not given in full) | 2.22% [at 42.5 µM]
18 | CCCc1c2oc(C(=O)O)cc(=O)c2cc2c(=O)cc(C(=O)O)n(CC)c12 | -11.7% [at 42.5 µM]
19 | CC1CN(c2ccccc2)NC1=O (stereo not given) | 2.88%
20 | CC(C)C[C@H](NC(=O)OCC1c2ccccc2-c2ccccc21)C(=O)O | 3.11%

Row | SMILES | activity change, negative = cytotoxicity
21 | CC(=O)N(CC(O)CN(C(C)=O)c1c(I)c(C(=O)NCC(O)CO)c(I)c(C(=O)NCC(O)CO)c1I)c1c(I)c(C(=O)NCC(O)CO)c(I)c(C(=O)NCC(O)CO)c1I (stereo not given) | 0.127% [at 42.5 µM]
22 | Oc1ccccc1F | 0.635%
23 | Cc1ccc(C(C)C)cc1O | -7.55%
24 | O=c1[nH]c(=O)n([C@H]2C[C@H](O)[C@@H](CO)O2)cc1C(F)(F)F | -0.86% [at 42.5 µM]
25 | O=C1CCC(C2CCCCC2)CC1 | 5.53%
26 | OCc1c2ccccc2cc2ccccc12 | -3.39%
27 | Cc1cccc(C)c1NC(=O)CN1CCCCCC1 | 5.73% [at 42.5 µM]
28 | C=CCCCCCCCCO | -2.05%
29 | NCCCN1CCN(CCCN)CC1 | -6.33%
30 | Oc1ccccc1C=NCc1ccccc1 | -0.645% [at 42.5 µM]
31 | CC/C=C\CCOC(=O)C(C)C | -8.97%
32 | CCCN(CCC)C(=O)C(CCC(=O)O)NC(=O)c1ccccc1 (stereo not given) | -4.35% [at 42.5 µM]
33 | Cn1cnc2c(F)c(Nc3ccc(Br)cc3Cl)c(C(=O)NOCCO)cc21 | -0.965% [at 42.5 µM]
34 | OCC(CBr)(CBr)CBr | 10.2%
35 | Nc1cccc(S(=O)(=O)O)c1 | 12.1%
36 | c1ccc(CN(CC2=NCCN2)c2ccccc2)cc1 | -5.79% [at 42.5 µM]
37 | COC(C)CCO (stereo not given) | 8.41%
38 | CCC(=O)Nc1ccc(O)cc1 | 7.3% [at 42.5 µM]
39 | CC(C)(C)c1ccc(OC(=O)c2ccccc2O)cc1 | -1.69%
40 | COC(=O)/C=C(/C)N | 2.57% [at 42.5 µM]
